# ± gives the standard deviation.
# Legend:
# [1] = test system: MILI (PIWIL2) piRISC loaded with piRNA #1 (26 nt); assay: pre-steady-state target cleavage rate (min^-1); guide: piRNA #1 5'p-UGAGGUAGUAGGUUGUAUAGUAUCCA; higher = faster piRNA-guided slicing of the target; conditions: auxiliary factor: 500 nM mouse GTSF1
# In short: (§1)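 In Cleave-'n-Seq, a transcribed, DNA-blocked target RNA library (0.1 nM) was combined with 1 nM active affinity-purified piRISC bearing one synthetic guide, with or without 500 nM GTSF1 partner protein. Reactions ran in HEPES–potassium acetate buffer at 33 °C for 0–8 or 0–960 min. Uncleaved targets were sequenced and normalised to depth and to weakly complementary targets, three trials were pooled, and k3 was capped at 0.0001 min^-1. The pre-steady-state cleavage rate was obtained by fitting a burst-and-steady-state model.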
# [2] = test system: EfPiwi piRISC loaded with piRNA #1 (26 nt); assay: pre-steady-state target cleavage rate (min^-1); auxiliary factor: 500 nM Ephydatia muelleri Gtsf1; guide: piRNA #1 5'p-UGAGGUAGUAGGUUGUAUAGUAUCCA; MIWI and MILI are mouse PIWI proteins and EfPiwi is from a freshwater sponge; tags in brackets are library labels; higher = faster piRNA-guided slicing of the target
# In short: as §1
Sequence,pre-steady-state target cleavage rate [1],pre-steady-state target cleavage rate [2]
GGAGACGAAACUAUACAUCCUACUACCUCA,0.255 ± 0.026,0.00655 ± 0.0027
GGAGACGAUACUAUACAACCUACUUCCUGA,0.00812 ± 0.005,0.00342 ± 0.002
GGAGACCAUACUAUACAACUUACUACCUCA,0.0165 ± 0.0023,0.00338 ± 0.0027
GGAGAGGAUACUAUACAAGCAACUACCUCA,0.00819 ± 0.0023,0.00405 ± 0.0022
GGAGACCUAACUAUACAACCUACUACCUACA,0.165 ± 0.023,0.00795 ± 0.0042
GGAGAGGAUACAAUACAAGCUACUACCUCA,0.178 ± 0.017,0.0036 ± 0.0019
GGAGUGGAUACUAUACAACCUACUAUCUCA,0.137 ± 0.011,0.0684 ± 0.026
GGAGAGGAAACUAUACAACCUACUACCUCA,0.222 ± 0.026,0.00596 ± 0.0036
GGAGACGUUAGUAUACAACCUACUACCUCA,0.119 ± 0.013,0.00686 ± 0.0036
GGAGACCUAAUCUAUACAACCUACUACCUCA,0.11 ± 0.024,0.297 ± 0.099
GGAGACGAUUCUAUACAACCUACAACCUCA,0.164 ± 0.013,0.00277 ± 0.0012
GGAGACCUUACUAUUACAACCUACUACCUCA,0.117 ± 0.01,0.00484 ± 0.0035
GGAGACCAUACUAUACAACCUACUAUCUCA,0.136 ± 0.013,0.00899 ± 0.0033
GGAGACGAUACUAUACAACCAACUUCCUCA,0.00374 ± 0.0027,0.00381 ± 0.0022
GGAGACCUUGACUAUACAACCUACUACCUCA,0.163 ± 0.022,0.00922 ± 0.0051
GGAGAGCAUACUAUACAACCUACUACCUGA,0.112 ± 0.017,0.00603 ± 0.0027
GGAGACGAUACUAAACAACCUAGUACCUCA,0.049 ± 0.0087,0.00281 ± 0.0023
GGAGACCUUACUAUACAACCUACUACCUA,0.152 ± 0.018,0.0485 ± 0.018
GGAGACCAUACUCAUACAACCUACUACCUCA,0.119 ± 0.013,0.0108 ± 0.0052
GGAGAGGAUACUAUAUCAACCUACUACCUCA,0.107 ± 0.0098,0.0145 ± 0.0066

Sequence,pre-steady-state target cleavage rate [1],pre-steady-state target cleavage rate [2]
GGAGUGGAUACUAUACAACCUCUACCUCA,0.0226 ± 0.0033,0.0673 ± 0.023
GGAGUGGAUACUAUACAACCUACCUACCUCA,0.128 ± 0.0098,0.00423 ± 0.0017
GGAGACCUUACUAUACAACCUACUACCCUCA,0.17 ± 0.019,0.00416 ± 0.0023
GGAGACCAUACUAUAGCAACCUACUACCUCA,0.191 ± 0.016,0.00736 ± 0.0044
GGAGACCUAUCGAUACAACCUACUACCUCA,0.0869 ± 0.014,0.0102 ± 0.0056
GGAGACCUAGCUAUACAACCUACUACCUCA,0.0862 ± 0.027,0.00604 ± 0.0058
GGAGACCUAACUAUACAACCUACUACCUAA,0.0853 ± 0.015,0.0641 ± 0.025
GGAGACCUAUCUGAUACAACCUACUACCUCA,0.0421 ± 0.0081,0.00758 ± 0.0035
GGAGACCUAUCUAUACAACCUACUACCUCG [g2:g20:cont:t1G],0.11 ± 0.012,0.061 ± 0.024
GGAGACCAUAGAUUACAACCUACUACCUCA,0.0355 ± 0.0071,0.00655 ± 0.0034
GGAGAGGAUACUAUACAACCGUACUACCUCA,0.00509 ± 0.0031,0.00659 ± 0.0028
GGAGACGAUACUAAACAACGUACUACCUCA,0.017 ± 0.0026,0.00192 ± 0.0019
GGAGACCUUACUAUACAACCUACUACCAGA,0.107 ± 0.017,0.00482 ± 0.0036
GGAGACCAUACUAUACAACGUACUUCCUCA,0.0304 ± 0.0072,0.00544 ± 0.0032
GGAGACCUAUGUAUACAACCUACUACCUCA [g2:g19:cont:t1A],0.0765 ± 0.012,0.00649 ± 0.0034
GGAGACGAUACUAUACAACCUACUACCUGA,0.132 ± 0.02,0.0064 ± 0.002
GGAGACGAUACUAUACUACCUACUACCUCA,0.2 ± 0.013,0.00925 ± 0.0032
GGAGAGGAUACUAUACAACCUACUACCGCA,0.0764 ± 0.015,0.00593 ± 0.0021
GGAGACGAUACUAUACUACCUACUAGCUCA,0.124 ± 0.018,0.00251 ± 0.0018
GGAGACCUUACUAUACGACCUACUACCUCA,0.0683 ± 0.0088,0.016 ± 0.0076

Sequence,pre-steady-state target cleavage rate [1],pre-steady-state target cleavage rate [2]
GGAGUGGUUACUAUACAAGCUACUACCUCA,0.213 ± 0.016,0.00582 ± 0.0018
GGAGACGAUACUAUACACCUACUACCUCA,0.0294 ± 0.0067,0.0134 ± 0.0055
GGAGACCUAUGAUUACAACCUACUACCUCA [g2:g17:cont:t1A],0.00593 ± 0.0026,0.00451 ± 0.0032
GGAGAGGAACUAUACAACCUACUACCUCA,0.167 ± 0.013,0.00746 ± 0.0049
GGAGACCAUACUAUACAACCUACUUGGAGA [g7:g23:cont:t1A],0.00469 ± 0.0036,0.00547 ± 0.0034
GGAGACGAUACUAUACAACCUACUACCUA,0.151 ± 0.018,0.104 ± 0.038
GGAGAGGAUACUUUACAACCUACUACCUCA,0.172 ± 0.011,0.00667 ± 0.0036
GGAGACCAUAGCUAUACAACCUACUACCUCA,0.121 ± 0.014,0.0108 ± 0.0051
GGAGACCUAUCUAUACAACCUACUACCGCA,0.174 ± 0.021,0.0051 ± 0.0049
GGAGAGGAUACUAUACAACGUUCUACCUCA,0.00213 ± 0.0019,0.00409 ± 0.0022
GGAGUGGAUACUAUACAACCUACGUACCUCA,0.118 ± 0.014,0.00401 ± 0.0015
GGAGACGAAAGUAUACAACCUACUACCUCA,0.108 ± 0.01,0.0104 ± 0.0056
GGAGUCGAUACUAUUCAACCUACUACCUCA,0.192 ± 0.012,0.00506 ± 0.0029
GGAGACCUAUGAAUACAACCUACUACCUCU [g2:g18:cont:t1U],0.0139 ± 0.0044,0.688 ± 0.25
GGAGAGGAUACUAUCCAACCUACUACCUCA,0.232 ± 0.015,0.00889 ± 0.004
GGAGACGAUACUAUACUACCUACUUCCUCA,0.101 ± 0.016,0.00224 ± 0.0016
GGAGACCAUACUAUACAACCUACUACCUUCA,0.2 ± 0.018,0.0679 ± 0.02
GGAGACGAUAACUAUACAACCUACUACCUCA,0.116 ± 0.0099,0.0617 ± 0.023
GGAGACGAUACUAUACCAACCUACUACCUCA,0.0605 ± 0.013,0.0123 ± 0.0043

# From the supplement of paper PMC10338343
